# Compound activity: PubChem BioAssay, National Center for Advancing Translational Sciences (NCATS)
# Compounds with a hit are over-represented: about 10% of the library has one in this group of screens.
# Six1-Eya2 blk: Six1/Eya2 interaction inhibition. Q15475+O00167. AlphaScreen GST-Six1/His-Eya2 binding, biochemical; stronger effect = lower value. activity change, % (test concentration not listed). hit rate 0.56% among 360,000; in the data active = activity change below about -65%; inconclusive = mostly about -30% to -63%; note: % is set by controls: 0 for no effect and ±100 for the full control effect
#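 GST-Six1 + His-Eya2 (5X stock: 250/500 nM); Tris pH 8.0, 300 mM NaCl, 0.05% BSA, 0.02% Tween 20; GSH donor/Ni acceptor beads; 1 h 37 °C dark; AlphaScreen readout.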
# CtBP-E1A blk: blocks the CtBP interaction with E1A. AlphaScreen GST-E1A/His-CtBP binding, 1536-well; stronger effect = lower value. activity change, % (concentration not given with the values). hit rate 0.49% among 340,000; in the data active = activity change below about -65%; inconclusive = mostly about -30% to -63%; note: % is set by controls: 0 for no effect and ±100 for the full control effect
#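 Protein mix (5X: 125 nM each GST-E1A, His-CtBP) was incubated with pinned compound 2 h at 37 deg C in dark, in 50 mM Tris pH 8.0 buffer with 300 mM NaCl. Glutathione donor and nickel acceptor beads followed; AlphaScreen signal read after 1 h.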
# BAZ2B block: inhibitors of human BAZ2B bromodomain; AID 504333; hit rate 4.4% among 360,000; AlphaScreen BAZ2B-H3K14Ac peptide displacement; Q9UIF8; Potency, µM (doses to about 114 µM), for inactives: top-dose activity change, negative = inhibition, usual class: inhibitors; note: potency is the fitted concentration of half-maximal effect; % is set by controls: 0 for no effect and ±100 for the full control effect; nearly all actives have a fitted effect of over 60% in size
#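 BAZ2B (50 nM) with biotin-H3(5-23)K14Ac peptide (50 nM) in PBS pH 7.4, 0.01% Tween-20, preformed 30 min, then compound 30 min at room temperature; top concentration 110uM. AlphaScreen streptavidin donor/nickel chelate acceptor beads (10 ug/mL final), 20 min dark, signal read.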
# G9a inh: G9a (human) methyltransferase inhibition; Q96KQ7; G9a H3K9 monomethylation, AlphaScreen, 2 h; Potency, µM (titrated, usually from 102 µM), for the others: top-dose activity, negative = inhibition, usual class: inhibitors; hit rate 8.8% among 350,000; AID 504332; note: potency is the fitted concentration of half-maximal effect; % is set by controls: 0 for no effect and ±100 for the full control effect; nearly all actives have a fitted effect of over 75% in size
# Target sequence (Q96KQ7 913-1193 limits assumed): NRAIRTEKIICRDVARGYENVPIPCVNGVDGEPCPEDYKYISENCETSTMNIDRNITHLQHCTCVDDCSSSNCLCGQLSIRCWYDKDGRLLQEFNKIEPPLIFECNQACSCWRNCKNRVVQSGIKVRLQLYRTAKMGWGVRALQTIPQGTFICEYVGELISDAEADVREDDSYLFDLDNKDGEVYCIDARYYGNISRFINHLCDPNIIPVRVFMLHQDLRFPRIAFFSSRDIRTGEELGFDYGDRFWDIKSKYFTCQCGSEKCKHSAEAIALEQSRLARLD
#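 Step 1: enzyme (final 20 nM) with compound, 15 min RT. Step 2: substrate peptide 500 nM and SAM 20 uM, 2 h RT. Step 3: anti-H3K9me1 antibody and AlphaScreen beads, 10 min, then plate read.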
# JMJD2A Tudor inh: JMJD2A Tudor domain (human) inhibition. AlphaScreen JMJD2A-Tudor / H3K4me3 peptide binding. Potency, µM (doses to about 114 µM), for the others: at the highest dose activity change, negative = inhibition, hits mostly inhibitors. hit rate 4.4% among 390,000. AID 504339; note: potency is the fitted concentration of half-maximal effect; % is set by controls: 0 for no effect and ±100 for the full control effect; nearly all actives have a fitted effect of over 50% in size
# HP1b chromo inh: HP1-beta chromodomain-methylated histone interaction inhibition. P83916. AlphaScreen HP1-beta / biotin-H3K9me3 peptide binding. Potency, µM (titrated, usually from 114 µM), for inactives: at the highest dose activity change, negative = inhibition, usual class: inhibitors. hit rate 0.56% among 390,000; note: potency is the fitted concentration of half-maximal effect; nearly all actives have a fitted effect of over 70% in size
# Target sequence (P83916 whole entry, looked up): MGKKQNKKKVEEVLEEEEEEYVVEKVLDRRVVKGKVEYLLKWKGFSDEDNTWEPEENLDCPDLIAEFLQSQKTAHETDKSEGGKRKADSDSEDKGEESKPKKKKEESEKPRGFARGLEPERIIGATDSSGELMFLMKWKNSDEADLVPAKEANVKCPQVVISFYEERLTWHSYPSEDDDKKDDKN
#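 Compound inhibition of the preformed complex between 50 nM HP1-beta and 50 nM biotinylated H3K9me3 peptide was read by AlphaScreen. Buffer was PBS pH 7.4 with 0.01% Tween-20. Incubations ran 30 min at room temperature, with 10 ug/mL donor/acceptor beads.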
# An asterisk follows results filed as active; ? = inconclusive; / = no result shown; ! = not active in a repeat; [ ] = dose if it differs, or a comment. Unless noted, calls come from the whole dose curve; as a rule, active = well fitted inhibition curve with a large enough effect; inconclusive = small, poorly fitted or top-dose-only effect; inactive = no such curve, though single readings can be large or run the other way.
SMILES,Six1-Eya2 blk,CtBP-E1A blk,BAZ2B block,G9a inh,JMJD2A Tudor inh,HP1b chromo inh
CCc1ccccc1NS(=O)(=O)c1ccc(NC(=O)N2CCCC2)cc1,/,/,4%,5%[59 µM],-3%,27%[57 µM]
CCc1ccccc1NC(=O)CSc1nc2c(oc3ccccc32)c(=O)n1-c1ccccc1F,/,/,3%,2%[59 µM],-11%,18%
CCn1c(SCC(=O)NCCc2ccccc2)nnc1-c1cccs1,0,5,8%,3%[59 µM],-1%,22%
COc1ccc(OCC2c3cc(OC)c(OC)cc3CCN2C(=O)c2ccc(F)cc2)cc1 (stereo not given),/,/,?,?,?,6%
CCc1cc2c(cc3c(=O)n(CC(=O)NC4CCC(C)CC4)ncn32)s1 (stereo not given),/,/,1%,-5%[59 µM],-14%,11%
CCCOc1ccccc1C1Oc2nc(SC)nnc2-c2ccccc2N1C(C)=O (stereo not given),/,/,-19%,-2%[59 µM],-26%,17%
Cc1ccc(S(=O)(=O)N2CC(O)CC2C(=O)OCc2nc3sc(C)c(C)c3c(=O)[nH]2)cc1 (stereo not given),1,7,-2%,4µM*,0%,27%
NS(=O)(=O)c1ccc(NC(=O)CSc2ncnc3ccccc23)cc1,2,/,79µM*,-32%,-13%,38%
CCCC1=C(C(=O)OCC)C(c2ccc(F)cc2)n2ncnc2N1 (stereo not given),-3,0,9%,?,-1%,46%
O=C(Nc1ccc2nc3ccccc3nc2c1)c1ccc(Br)cc1,-11,2,-1%,8.9µM*,-8%,32%
CN(C)c1ccc(-c2ccc3ncnc(N(C)C)c3c2)cc1,/,/,/,-4%[0.501 µM],/,/
CN1CCN(Cc2oc(CO)cc(=O)c2O)CC1,0,4,?,?,56µM*,1%
CCN(CC)c1ccc(NC(=O)C2CCCN(S(=O)(=O)c3ccc4c(c3)oc(=O)n4C)C2)c(C)c1 (stereo not given),/,/,-14%,?,?,12%
CN1CCN(C2(CNC(=O)c3ccc(C(C)(C)C)cc3)CCCCC2)CC1,/,/,-7%,?,-6%,42%
C#CCOCCOCCOCCNc1nc(N2CCN(C(=O)C([C@@H](C)CC)n3cc(C(N)Cc4ccc(O)cc4)nn3)CC2)nc(N2CCN(C(=O)[C@H](CCC(=O)O)n3cc(C(N)[C@H](C)CC)nn3)CC2)n1 (stereo not given in full),-8,-7,79µM*,13%[12.7 µM],?,24%
Cc1ccc(C)c(OCC(O)CN2CCC(C)CC2)c1C (stereo not given),3,11,50µM*,?,-23%[11.4 µM],-38%
Cc1ccc(C(c2sc3nc(-c4ccco4)nn3c2O)N2CCN(c3ccc(F)cc3)CC2)cc1 (stereo not given),/,/,-20%,-11%[59 µM],?,?
O=C(N/N=C/c1ccc([N+](=O)[O-])o1)c1cc2ccccc2o1,-13,/,-36%,50µM*,-35%,3%[57 µM]
COc1ccccc1-c1n[nH]c(=S)n1N,3,0,?,13µM*,?,16%
CC1CN(C(=O)CCC(=O)NCc2cccs2)c2cc(Cl)ccc2O1 (stereo not given),/,/,-15%,-8%[59 µM],5%,15%
Cc1c(C(=O)Nc2cccc(C#N)c2)sc2nc3n(c(=O)c12)CCCCC3,/,/,50µM*,?,-12%,36%
O=C(CSc1nc2ccccc2nc1Cc1ccccc1)Nc1ccccc1C(F)(F)F,/,/,7%,14%[59 µM],-9%,20%[57 µM]
CC1CCc2onc(C(=O)N3CCN(c4ccc(Cl)cc4)CC3)c2C1 (stereo not given),/,/,10%[57.1 µM],-21%[59 µM],-1%,40%
CCOc1ccccc1N1CCN(Cc2ccc(Br)s2)CC1,-8,-5,?,?,3.2µM*,?
CCN(C(=O)CSc1nc2ccc([N+](=O)[O-])cc2s1)c1c(N)n(Cc2ccccc2)c(=O)[nH]c1=O,-6,/,/,/,-3%,41%
SMILES,Six1-Eya2 blk,CtBP-E1A blk,BAZ2B block,G9a inh,JMJD2A Tudor inh,HP1b chromo inh
Cc1ccccc1NC(=O)COc1coc(CN2CCCc3ccccc32)cc1=O,-10,-2,50µM*,50µM*,?,6%
Cc1ccc[n+](CC(=O)c2ccc(NC(=O)c3ccccc3)cc2)c1,-1,-3,-4%,-6%,-8%,38%
Cc1ccc(NC(=O)C(=O)NCC(c2cccnc2)N2CCc3ccccc32)cc1Cl (stereo not given),/,/,-16%,-33%[59 µM],-12%,22%
CCc1nnc(NC(=O)c2cc(=O)c3cc(C)ccc3o2)s1,/,/,-9%,6%[59 µM],-13%,31%
CCCCNC(=O)C1CCC(Cn2c(=O)c3sccc3n(Cc3ccccc3)c2=O)CC1 (stereo not given),/,/,-10%,17%[59 µM],-11%,24%
Oc1c(C(c2ccc(Cl)cc2Cl)N2CCN(c3ccccc3)CC2)sc2nc(-c3ccco3)nn12 (stereo not given),/,/,-15%,11µM*,-28%,22%
CCC(NC(=O)Nc1nccs1)(C(F)(F)F)C(F)(F)F,5,0,10%,?,-5%,14%
CCc1ccc(NCc2cc3cc4c(cc3n(CC(=O)Nc3ccccc3OC)c2=O)OCCO4)cc1,/,/,-36%,?,?,-19%
COC(=O)C1=C(C)NC(=S)NC1c1ccc(-c2cccc(Cl)c2)o1 (stereo not given),3,3,?,10µM*,3%,50%
O=C(CCN1C(=O)/C(=C/c2ccccc2Cl)SC1=S)N1CCOCC1,-1,-2,?,?,-15%,32%
O=C(Oc1cc(=O)oc2c1c(=O)n1c3c(cccc23)CC1)c1ccccc1,-19,-5,50µM*,/,?,-3%
O=C(NNC1=NCCC1)c1ccc(Br)cc1,8,-6,-1%,-4%,-6%,41%
COc1cccc(/C=N/NC(=O)CNC(=O)c2ccc3c(c2)OCCO3)c1O,-88*,?,-3%,22%[59 µM],-2%,42%
O=C(N/N=C/c1ccccn1)c1ccc(NC(=O)c2ccc(F)cc2)cc1,?,?,3%,50µM*,-22%,40%
CN[C@H](CC(=O)O)C(=O)O,7,13,/,22µM*!,22µM*,-20%
Cc1ccc(NC(=O)CSc2nc3c(c(=O)[nH]2)CN(Cc2ccccc2)CC3)cc1Cl,/,/,-4%,-7%[59 µM],-23%,16%
Cc1cc(/C=C2/C(=N)N3C(=NC2=O)SN=C3S(C)(=O)=O)c(C)n1-c1ccccc1F,-8,4,45µM*,50µM*,?,-12%
C(#Cc1ccccc1)C[N+]1(CC#Cc2ccccc2)CCCCC1,-1,-1,-38%,-33%,45µM*,5%
O=C(CCN1C(=O)/C(=C/c2ccccc2Cl)SC1=S)N1CCCC1,18,0,25µM*,13%,?,?
CC(=O)c1ccc(NC(=S)NCCc2ccc(S(N)(=O)=O)cc2)cc1,-10,-23,-16%,-24%,-1%,41%
CC(=O)c1c(C)[nH]c(C(=O)NCc2ccccc2)c1C,-4,3,-5%,5%,-23%,12%
Cc1ccc(NC(=O)Cn2nc(Cc3ccncc3)c3ccccc3c2=O)c(Cl)c1,/,/,71µM*,-39%[59 µM],?,62%
CN1Cc2cccc3c2C(Cc2ccccc2S3)C1 (stereo not given),-13,-1,-8%,?,10µM*,22%
